High-throughput results (PubChem)
SRC1 inh: inhibits human SRC1 coactivator. Q15788. HEK293 GAL4-SRC1 luciferase reporter, luminescence. inhibition, % at 3.6 µM. 360,000 tested, 0.12% active. AID 588354;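 active means inhibition above the campaign mean plus 3 SD, with each screening campaign given its own cutoff, cut at about 60% in these data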;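 further: 0% = DMSO treated cells and 100% = gossypol at 36 µM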
COUP-TFII inh: NR2F2 (human) inhibition, primary screen. 370,000 tested, 0.7% active. HEK293T NGFI-A luciferase reporter, luminescence. AID 686940. inhibition, % at 8.6 µM. P24468;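 active means inhibition above a per-plate cutoff, mean inhibition of test wells between control levels plus 3 SD, cut at about 38% in these data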;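 further: cells cotransfected with COUP-TFII expression vector driving the NGFI-A reporter; 0% = median of COUP-TF2 test wells and 100% = reporter-only cells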
Target sequence (P24468 whole entry, looked up): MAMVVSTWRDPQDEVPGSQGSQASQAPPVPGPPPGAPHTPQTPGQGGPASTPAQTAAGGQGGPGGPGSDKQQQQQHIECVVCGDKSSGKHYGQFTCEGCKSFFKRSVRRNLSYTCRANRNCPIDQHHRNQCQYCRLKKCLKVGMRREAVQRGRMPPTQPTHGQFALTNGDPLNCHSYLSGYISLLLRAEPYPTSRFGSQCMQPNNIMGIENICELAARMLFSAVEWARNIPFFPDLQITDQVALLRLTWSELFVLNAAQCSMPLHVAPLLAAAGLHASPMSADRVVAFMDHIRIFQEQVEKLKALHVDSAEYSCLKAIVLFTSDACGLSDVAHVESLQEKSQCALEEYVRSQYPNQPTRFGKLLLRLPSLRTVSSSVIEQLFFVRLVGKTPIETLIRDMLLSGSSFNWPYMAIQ
NR5A2 inv ag: inverse agonists of human LRH-1 (NR5A2) | HEK293T StAR-luciferase reporter, LRH-1 transfected, 24 h | inhibition, % at 3.6 µM | O00482 | 360,000 tested, 0.13% active;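 active means inhibition above the mean inhibition of all tested compounds plus 3 SD, cut at about 73% in these data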;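 further: 0% = DMSO wells and 100% = reporter-only cells lacking LRH-1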
SRC3 inh: human NCOA3 inhibition | Q9Y6Q9 | HEK293 GAL4-SRC3 luciferase reporter, luminescence | inhibition, % at 3.6 µM | 360,000 tested, 0.17% active | AID 588352;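 active means inhibition above a per-campaign cutoff, the mean of all compounds plus 3 SD, cut at about 60% in these data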;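 further: 0% = DMSO-treated cells and 100% = gossypol-treated cells at 36 µM; higher means less SRC3-driven luciferase light from the GAL4 reporter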
SRC2 inh: inhibits human steroid receptor coactivator 2; HEK293 GAL4-SRC2 luciferase reporter, luminescence; inhibition, % at 9 µM; 370,000 tested, 0.17% active; AID 651957;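 active means inhibition above the mean inhibition of all tested compounds plus 3 SD, set per campaign, cut at about 52% in these data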;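 further: 0% = DMSO treated cells and 100% = cells given Gossypol at 36 µM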
GalR3 antag: blocks the human galanin receptor 3 | inhibition, % at 3 µM | HEK293 GalR3-CNG cAMP membrane potential fluorescence; galR3 body fused to GalR1 C-terminus | O60755 | AID 651719 | 360,000 tested, 0.44% active;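 active means inhibition above the screen-wide average plus 3 SD, cut at about 13% in these data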;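 further: forskolin and galanin both at EC90 stimulate the cells; cAMP rise reported by CNG channel membrane potential dye signal; 0% = forskolin plus galanin with DMSO and 100% = forskolin alone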
Target sequence (O60755 1-299 limits assumed): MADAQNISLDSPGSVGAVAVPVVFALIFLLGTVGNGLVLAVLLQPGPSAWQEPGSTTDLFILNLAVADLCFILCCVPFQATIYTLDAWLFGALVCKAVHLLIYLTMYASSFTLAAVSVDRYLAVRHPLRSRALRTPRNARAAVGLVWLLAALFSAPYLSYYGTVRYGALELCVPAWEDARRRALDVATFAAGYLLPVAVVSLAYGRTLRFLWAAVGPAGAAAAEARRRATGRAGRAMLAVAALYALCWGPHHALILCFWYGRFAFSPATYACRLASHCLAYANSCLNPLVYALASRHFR
GalR3 antag conf: GalR3 (human) antagonism, confirmation; 1,600 tested, 59% active; HEK293 GalR3 CNG cAMP biosensor, membrane potential fluorescence; galR3 fused to GalR1 carboxy tail; challenged with forskolin and galanin at EC90; inhibition, % at 3 µM; shares compounds with GalR3 antag; AID 652245;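 active means inhibition above the primary screen's cutoff, the mean inhibition of all screened compounds plus 3 SD, cut at about 13% in these data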;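 further: 0% = forskolin plus galanin and 100% = forskolin alone with DMSO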
CNG parental: counter-screen for GalR3 antagonists: nonspecific agonists in parental HEK-CNG cells. shares compounds with GalR3 antag. HEK293-CNG parental cells, cAMP membrane potential fluorescence; normalised: DMSO wells 0%, forskolin wells 100%. activation, % at 3 µM. 1,600 tested, 10% active; in the data active means activation above about 1.3%
Numbers without * were called inactive; . = not tested or not shown. Most compounds without a hit are left out; they make up all but 1.1% or so of the library.

SMILES | SRC1 inh | COUP-TFII inh | NR5A2 inv ag | SRC3 inh | SRC2 inh | GalR3 antag | GalR3 antag conf | CNG parental
CCOC(=O)C(=CNc1ccc(S(N)(=O)=O)cc1)C(=O)OCC | -17 | -37 | 17 | -7 | -2 | 13* | 29* | 1
COC(=O)NNC(=O)c1ccc(Cl)cc1Cl | -3 | -16 | -24 | 4 | -21 | -2 | . | .
COc1ccc(CCNC(=O)c2csc3c2CCCC3)cc1OC | -19 | -6 | -19 | -3 | -4 | 13* | 3 | 0
CCC[C@H]1[C@@H](O)CC[C@@]23CCCN2C(=O)CCC[C@@H]13 | . | -13 | . | . | . | . | . | .
C[C@@H]1CN([C@@H](C)CO)C(=O)c2ccccc2-c2ccccc2CO[C@@H]1CN(C)Cc1ccc(Cl)c(Cl)c1 | . | 11 | . | . | -8 | -5 | . | .
COCCCn1c(=O)c2sccc2n2c(CCCC(=O)NCC3CCCO3)nnc12 (stereo not drawn) | -1 | 8 | -7 | -2 | -12 | 14* | 9 | 0
CCOC(=O)C1=C(C(=O)OCC)C2N(Cc3ccc(C#N)cc3)c3ccccc3[C@@]23C[C@@H](C(=O)OC)N(S(=O)(=O)c2c(C)noc2C)C3=N1 (stereo partly drawn) | . | 2 | . | . | -20 | -3 | . | .
O=C(NCc1ccc(Cl)cc1)O[C@H]1CC[C@@]23CCCN2C(=O)CCC[C@H]3C1 | . | 0 | . | . | . | . | . | .
CCOC(=O)Cn1nnnc1C(CC)N(Cc1cccs1)Cc1cc2cc(C)ccc2[nH]c1=O (stereo not drawn) | -9 | 18 | 1 | 18 | -2 | 0 | . | .
Cc1ccc(NC(=O)OCc2ccccc2S(C)=O)cc1 (stereo not drawn) | -8 | -7 | -10 | -13 | -1 | 15* | 29* | 0
COc1cc(NC(=O)c2cc(Cl)ccc2Cl)ccc1-c1cc2ccccc2oc1=O | 10 | 13 | 16 | 14 | 2 | -9 | . | .
COc1cc2[nH]c(C(=O)Nc3ccc4c(c3)OCCO4)cc2c(OC)c1OC | 15 | -28 | -17 | 7 | 2 | -2 | . | .
Oc1cccc(Oc2ncc(C(F)(F)F)cc2Cl)c1 | 5 | -5 | 9 | -17 | -6 | 13* | 1 | 0
CC1(C(=O)NS(=O)(=O)Cc2ccccc2C(F)(F)F)CCN1C(=O)c1ccco1 (stereo not drawn) | -1 | -10 | 12 | 0 | 35 | -6 | . | .
COc1ccc(NC(=O)CN(C)C(=O)c2cccc(S(=O)(=O)N3CCN(Cc4ccccc4)CC3)c2)cc1 | -2 | . | 20 | 15 | . | . | . | .
CCCCNC(=O)C1(C)CCCCN1Cc1ccc2ccccc2c1 (stereo not drawn) | -4 | 7 | -2 | 20 | -10 | -5 | . | .
CCCOc1ccc(Cn2c(=O)oc3ccc(C)cc32)cc1OC | -46 | 12 | 7 | 1 | 17 | 14* | 0 | 0
O=S(=O)(CC1NCCc2ccccc21)NCCc1ccccc1 (stereo not drawn) | . | -1 | . | . | -17 | . | . | .
CC(=O)c1ccc(NC(=O)CSc2nnc(Cn3cnc4ccccc43)o2)cc1 | -10 | 2 | 27 | 16 | 4 | -4 | . | .
O=C(NCCc1ccc(Cl)cc1)c1ccc2nc(N3CCOCC3)sc2c1 | -13 | 10 | -1 | -5 | -21 | 16* | 19* | 0
COCCn1nnnc1C(C(C)C)N(Cc1ccccc1)Cc1cc2cc(OC)ccc2[nH]c1=O (stereo not drawn) | 0 | 2 | 5 | -6 | -5 | 65* | 60* | 1
Cc1nccn1-c1ccc(NC(=O)[C@@H](Cc2ccccc2)NC(=O)[C@H]2O[C@@H](n3ccc(=O)[nH]c3=O)[C@H](O)[C@@H]2O)cc1 | . | 24 | . | . | -7 | -3 | . | .
COc1ccc(C(=O)Nc2ccccc2C(=O)NC(Cc2ccc(O)cc2)C(=O)NNC(=O)c2ccccc2)cc1 (stereo not drawn) | -21 | -6 | -6 | -4 | -42 | 13* | 6 | 0
CC(C)CCn1c(N2CCc3ccccc3C2)nc2c1c(=O)[nH]c(=O)n2C | 0 | 0 | 0 | -15 | -21 | 15* | -1 | 0
Cc1oc(-c2ccccc2)cc1C(=O)Nc1cccc(/C=C/C(=O)O)c1 | -13 | -8 | -14 | 4 | -21 | 75* | 111* | 0
SMILES | SRC1 inh | COUP-TFII inh | NR5A2 inv ag | SRC3 inh | SRC2 inh | GalR3 antag | GalR3 antag conf | CNG parental
O=C(O)CCC(=O)Nc1ccc(N=Nc2ccccc2)cc1 | -14 | . | -6 | 0 | . | . | . | .
CCOC(=O)C1CSCCS(=O)(=O)N1Cc1ccccc1C (stereo not drawn) | . | 3 | . | . | -7 | -6 | . | .
O=S(=O)(Nc1ccc(-c2csc(-c3ccccc3)n2)cc1)c1ccc(F)cc1 | 5 | 0 | 7 | 8 | 4 | -4 | . | .
CCOC(=O)Nc1cccc(NC(=O)c2ccccc2F)c1 | -25 | 20 | 1 | -4 | -1 | 19* | -3 | 0
COc1ccc(-c2nnn(CC(=O)N(CC(=O)NC3CCCC3)Cc3ccco3)n2)cc1OC | -11 | -18 | 4 | -1 | 17 | 21* | 14* | 0
COc1cc(Cn2cc([C@]34C[C@H]5C(=O)N(C)CC(=O)N5[C@H]3N(S(=O)(=O)c3ccccc3)c3ccccc34)c3ccccc32)cc(OC)c1 | . | 11 | . | . | . | . | . | .
COc1ccc(N(C(=O)c2snc(C(N)=O)c2N)C(C(=O)NC2CCCC2)c2ccco2)cc1 (stereo not drawn) | -12 | -8 | -17 | 3 | -30 | 18* | 0 | 0
Cc1cc(C)nc(OC(C(=O)O)C(OCc2ccccc2)(c2ccccc2)c2ccccc2)n1 (stereo not drawn) | 7 | -9 | -2 | 5 | -6 | -3 | . | .
CCOC(=O)CC[C@H]1CC[C@]2(CCCN(C(=O)C(C)(C)C)C2)O1 | . | -10 | . | . | 8 | . | . | .
O=C(OCc1cn([C@@H]2CN(C(=O)C3CCCCC3)[C@@H](c3ccc(Cl)cc3)C[C@H]2O)nn1)c1ccccc1 | -24 | 6 | -1 | -10 | -2 | -1 | . | .
COCc1cc(N2CCNC[C@H]2C)ccc1N1C[C@@H](C)O[C@@H](C)C1 | . | -1 | . | . | -6 | -2 | . | .
O=C(O)CCCn1cc(NC(=O)c2c(F)cccc2F)cn1 | -8 | -21 | 8 | 8 | 10 | 15* | 5 | 0
Cn1c(CNc2nc3ccccc3n2C)nc2ccccc21 | -40 | -26 | -69 | -46 | -51 | 15* | 0 | 0
CCc1c(C(=O)Nc2ccc(OC)c(Cl)c2)[nH]c(C)c1C(C)=O | 5 | -13 | 8 | 2 | -22 | 28* | 13* | 0
COC(=O)C1=CO[C@@H](OC2OC(CO)C(O)C(O)C2O)[C@@H]2[C@@H](C)[C@@H](O)C[C@H]12 (stereo partly drawn) | -1 | 16 | -4 | 9 | 0 | -2 | . | .
Cc1ccc(S(=O)(=O)N2CCN(C)CC2)cc1-c1nnc2c3ccccc3c(C)nn12 | -12 | 10 | -3 | -3 | -52 | 40* | 49* | 1
